We go through 62 compounds from PubChem BioAssay (Tox21).

A short description of assay [1]: cAMP Responsive Elements (CRE) small molecule antagonists, cell-based qHTS assay: qHTS cell viability counter screen (AID 2060913). Note: nearly all actives have a fitted effect of over 40% in size. The essentials:
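Steps: cells plated and held 18 hrs at 37 C/5% CO2; compounds and NKH477 (0.25 uM final) added; 3 hrs incubation; reporter substrate read; CellTiter-Glo added to measure cytotoxicity by luminescence.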

A short description of assay [2]: cAMP Responsive Elements (CRE) small molecule agonists, cell-based qHTS assay: qHTS cell viability counter screen (AID 2060914).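 Note: viability read after 3 h of compound exposure; nearly all actives have a fitted effect of over 50% in size.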 The essentials:
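CRE-bla HEK 293T cells, plated 18 h at 37 °C, were exposed to compounds for 3 h at 37 °C/5% CO2. Viability was then measured in the same wells by CellTiter-Glo luminescence after 30 min at room temperature.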
A general note: In qHTS, concentration-response curves come from the screen itself.

SMILES strings stand for the structures. “And” between values parts separate entries of the source, which are not always exact repeats. Equal entries are not always repeated. Records with an inconclusive call do not appear. Values without a mark were called inactive. The source made the active and inactive calls. Calls come from the whole dose curve; as a rule, active = well fitted cell-killing curve with a large enough effect in the repeat runs; inconclusive = weak or mixed curves, or effect the other way; inactive = flat fitted curve, though single readings scatter.
% is set by controls: 0 for no effect and ±100 for the full control effect; potency is the fitted concentration of half-maximal effect.

For the compound `O=C(CCc1ccc(O)cc1)c1c(O)cc(O)cc1O`, the Potency entry in assay [1] and in assay [2] was “inactive” each time.

For `Cc1cccnc1`, the Potency result in assay [1] and in assay [2] was “inactive” in each case.

On to `Nc1ccc(Cl)c(N)c1`, for which the Potency result in assay [1] and in assay [2] was “inactive” each time.

For `c1cc(-c2ccncc2)ccn1`, the Potency result in assay [1] and in assay [2] was “inactive” in each case.

As to `CNC(=O)c1c(I)c(NC(C)=O)c(I)c(C(=O)O)c1I`, the Potency result in assay [1] and in assay [2] was “inactive” in each case.

As to `CCN(CCCCOC(=O)c1ccc(OC)c(OC)c1)C(C)Cc1ccc(OC)cc1` (centres undefined), the Potency result in assay [1] and in assay [2] was “inactive” in each case.

Regarding `CCOC(=O)[C@H](CCc1ccccc1)N[C@@H](C)C(=O)N1CCC[C@H]1C(=O)O`, the Potency result in assay [1] and in assay [2] was “inactive” each time.

As for `Cc1cc(C)c(N)c(Cl)c1`, the Potency result in assay [1] and in assay [2] was “inactive” in each case.

Consider `COc1cc(O)c(C(=O)c2ccccc2)cc1S(=O)(=O)O`, for which the Potency entry in assay [1] and in assay [2] was “inactive” in each case.

Take `O=C1CCCCC1`: the Potency result in assay [1] and in assay [2] was “inactive” throughout.

In the case of `C[C@H](CCC(=O)O)[C@H]1CC[C@H]2[C@@H]3CC[C@@H]4C[C@H](O)CC[C@]4(C)[C@H]3CC[C@]12C`, the Potency entry in assay [1] and in assay [2] was “inactive” each time.

Turning to `CCC(CC)C(C)CCOC(C)=O` (centres undefined), the Potency entry in assay [1] and in assay [2] was “inactive” throughout.

Take `O=C(COCCOCCOCC(=O)Nc1c(I)cc(I)c(C(=O)O)c1I)Nc1c(I)cc(I)c(C(=O)O)c1I`: the Potency entry in assay [1] and in assay [2] was “inactive” in each case.

`CCSC(=O)N(CC(C)C)CC(C)C`: the Potency entry in assay [1] and in assay [2] was “inactive” throughout.

Regarding `CO[C@H]1C=CO[C@@]2(C)Oc3c(C)c(O)c4c(O)c(cc(O)c4c3C2=O)NC(=O)/C(C)=C\C=C/[C@H](C)[C@H](O)[C@@H](C)[C@@H](O)[C@@H](C)[C@H](OC(C)=O)[C@@H]1C`, the Potency result in assay [1] and in assay [2] was “inactive” throughout.

In the case of `Cc1onc(-c2ccccc2)c1C(=O)Cl`, the Potency entry in assay [1] and in assay [2] was “inactive” in each case.

As to `CC(C)n1nc(-c2cc3cc(O)ccc3[nH]2)c2c(N)ncnc21`, the Potency result in assay [1] and in assay [2] was “inactive” in each case.

Take `c1ccc(-c2ccccn2)nc1`: the Potency entry in assay [1] and in assay [2] was “inactive” each time.

As to `CC(C)(C)NC(=O)[C@@H]1CN(Cc2cccnc2)CCN1C[C@@H](O)C[C@@H](Cc1ccccc1)C(=O)N[C@H]1c2ccccc2C[C@H]1O`, the Potency entry in assay [1] and in assay [2] was “inactive” each time.

As for `C#C[C@]1(O)CC[C@H]2[C@@H]3CCc4cc(O)ccc4[C@H]3CC[C@@]21C`, the Potency entry in assay [1] and in assay [2] was “inactive” each time.

On to `CCCCNCCCC`, for which the Potency result in assay [1] and in assay [2] was “inactive” in each case.

In the case of `O=C1C=CCCC1`, the Potency entry in assay [1] and in assay [2] was “inactive” in each case.

`CC(C)=C1CC[C@@H](C)CC1=O`: the Potency entry in assay [1] and in assay [2] was “inactive” in each case.

As for `O=C(O)CCCCCCCC(=O)O`, the Potency entry in assay [1] and in assay [2] was “inactive” each time.

With `CC(C)CCCCCCc1ccc(O)cc1`, the Potency in assay [1] is 55.4 µM (active) and 27.3 µM (active); in assay [2], 55.4 µM (active) and 30.6 µM (active).

Consider `N[C@@H](CSSC[C@H](N)C(=O)O)C(=O)O`, for which the viability change, negative = cytotoxic in assay [1] was 0% [at 0.349 µM]. The activity change, negative = cytotoxicity in assay [2] is 11.2% [at 0.349 µM].

With `CCCC(=O)O[C@]1(C(=O)CO)CC[C@H]2[C@@H]3CCC4=CC(=O)CC[C@]4(C)[C@H]3[C@@H](O)C[C@@]21C`, the Potency entry in assay [1] and in assay [2] was “inactive” in each case.

Regarding `CCCCCCCCCCCCCCCC(=O)OC(C)C`, the Potency result in assay [1] and in assay [2] was “inactive” throughout.

`NC=O`: the Potency result in assay [1] and in assay [2] was “inactive” in each case.

As for `O=C(O)C1CCC1`, the Potency result in assay [1] and in assay [2] was “inactive” in each case.

Take `CC1=CC(=O)CCC1`: the Potency entry in assay [1] and in assay [2] was “inactive” throughout.

Consider `CC(C)c1ccccc1`, for which the Potency result in assay [1] and in assay [2] was “inactive” each time.

`CCN(O)CC`: the Potency result in assay [1] and in assay [2] was “inactive” in each case.

Turning to `CCOc1ccc(OCC)c(Cl)c1`, the Potency entry in assay [1] and in assay [2] was “inactive” each time.

On to `Cc1cccc(C)c1NC(=O)c1ccccc1C(=O)O`, for which the Potency result in assay [1] and in assay [2] was “inactive” each time.

On to `Cc1ccc(S(=O)(=O)O)c(C)c1`, for which the Potency result in assay [1] and in assay [2] was “inactive” each time.

In the case of `COC(C)COC(C)COC(C)CO` (centres undefined), the Potency entry in assay [1] and in assay [2] was “inactive” in each case.

`C=CCCCCCCCCC(=O)OCC`: the Potency result in assay [1] and in assay [2] was “inactive” throughout.

For `COc1cc2c(cc1OC)C(=O)C(CC1CCN(Cc3ccccc3)CC1)C2` (centres undefined), the Potency entry in assay [1] and in assay [2] was “inactive” each time.

Take `CN(C)CCC=C1c2ccccc2C=Cc2ccccc21`: the Potency entry in assay [1] and in assay [2] was “inactive” each time.

Take `Cc1cc2c(OCC(CNC(C)(C)C)OC(=O)c3ccccc3)cccc2[nH]1` (centres undefined): the Potency entry in assay [1] and in assay [2] was “inactive” in each case.

`C[C@@H](C1=C(CCN(C)C)Cc2ccccc21)c1ccccn1`: the Potency entry in assay [1] and in assay [2] was “inactive” in each case.

For the compound `CCc1nccnc1CC`, in assay [1], the viability change, negative = cytotoxic is 0.102% [at 18.9 µM]. In addition, the activity change, negative = cytotoxicity in assay [2] was 11.2% [at 18.9 µM].

For the compound `CC(C)OP(=O)(CP(=O)(OC(C)C)OC(C)C)OC(C)C`, the Potency entry in assay [1] and in assay [2] was “inactive” throughout.

Consider `OCc1c2ccccc2cc2ccccc12`, for which the Potency entry in assay [1] and in assay [2] was “inactive” in each case.

Consider `COC(=O)CC#N`, for which the Potency result in assay [1] and in assay [2] was “inactive” each time.

Turning to `OC1CCCCC1`, the Potency entry in assay [1] and in assay [2] was “inactive” throughout.

As for `CCCCCCCCCCCCCCC`, the Potency entry in assay [1] and in assay [2] was “inactive” in each case.

Turning to `COC(=O)[C@@H](N)Cc1ccc(O)c(O)c1`, the Potency entry in assay [1] and in assay [2] was “inactive” throughout.

`COc1ccc([C@@H]2CC(=O)c3c(O)cc(O[C@@H]4O[C@H](CO[C@@H]5O[C@@H](C)[C@H](O)[C@@H](O)[C@H]5O)[C@@H](O)[C@H](O)[C@H]4O)cc3O2)cc1OC`: the Potency entry in assay [1] and in assay [2] was “inactive” in each case.

Regarding `Cn1c(=O)c2[nH]c(Br)nc2n(C)c1=O`, the Potency result in assay [1] and in assay [2] was “inactive” throughout.

In the case of `CC(C)CCCC(C)CC=O` (centres undefined), the Potency result in assay [1] and in assay [2] was “inactive” each time.

`CCCCCCCCCCc1ccccc1`: the Potency result in assay [1] and in assay [2] was “inactive” throughout.

For the compound `OCCOc1cccc(OCCO)c1`, the Potency entry in assay [1] and in assay [2] was “inactive” throughout.

`C=CC(C)(CCC=C(C)C)OC(=O)/C=C/c1ccccc1` (centres undefined): the Potency entry in assay [1] and in assay [2] was “inactive” each time.

Turning to `CC(C)=CCC[C@H](C)CCO`, the Potency result in assay [1] and in assay [2] was “inactive” throughout.

Consider `Cc1c(N=C=O)cccc1N=C=O`, for which the Potency result in assay [1] and in assay [2] was “inactive” each time.

As for `O=C(CCN1CCN2CCCC2C1)N1c2ccccc2Sc2ccc(Cl)cc21` (centres undefined), in assay [1], the viability change, negative = cytotoxic was 0.501% [at 18.9 µM]. The activity change, negative = cytotoxicity in assay [2] is 5.15% [at 18.9 µM].

Turning to `O=C(NCC1CN(c2ccc(N3CCOCC3=O)cc2)C(=O)O1)c1ccc(Cl)s1` (centres undefined), the Potency entry in assay [1] and in assay [2] was “inactive” each time.

For the compound `CCCC(=O)CC`, the Potency result in assay [1] and in assay [2] was “inactive” throughout.

For `Cc1ccc(C(C)C)cc1O`, the Potency result in assay [1] and in assay [2] was “inactive” in each case.

For the compound `CCOC(=O)[C@H](CCc1ccccc1)N[C@@H](C)C(=O)N1[C@H](C(=O)O)C[C@@H]2CCC[C@@H]21`, the Potency entry in assay [1] and in assay [2] was “inactive” throughout.
